{
  "source": "PubChem BioAssay (Tox21)",
  "note": "Inconclusive results are not listed. Where a call stands in place of a potency, no number is given. A number with no mark means an inactive call. The source made the active and inactive calls. Calls come from the whole dose curve; as a rule, active = well fitted inhibition curve with a large enough effect in the repeat runs; inconclusive = weak or mixed curves; inactive = no such curve, though single readings can be large or run the other way. Potency is the fitted concentration of half-maximal effect.",
  "data": [
    {"molecular_target": "Cytochrome P450 2D6 (Homo sapiens) (UniProt P10635)", "sequence (P10635 whole entry, looked up)": "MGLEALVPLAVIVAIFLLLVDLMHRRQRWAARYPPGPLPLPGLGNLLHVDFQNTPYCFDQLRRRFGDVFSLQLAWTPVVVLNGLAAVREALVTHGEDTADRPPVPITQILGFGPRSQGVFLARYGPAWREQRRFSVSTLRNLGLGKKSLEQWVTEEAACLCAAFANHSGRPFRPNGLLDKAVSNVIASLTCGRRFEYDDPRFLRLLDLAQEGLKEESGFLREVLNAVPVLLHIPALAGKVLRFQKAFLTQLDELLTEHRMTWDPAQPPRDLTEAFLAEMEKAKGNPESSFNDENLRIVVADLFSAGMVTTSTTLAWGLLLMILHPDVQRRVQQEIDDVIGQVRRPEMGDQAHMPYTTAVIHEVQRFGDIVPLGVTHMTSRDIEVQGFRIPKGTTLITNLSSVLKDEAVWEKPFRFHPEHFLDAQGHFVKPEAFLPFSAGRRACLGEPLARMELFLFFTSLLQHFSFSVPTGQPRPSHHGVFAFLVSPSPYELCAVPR", "test": "Cytochrome P450 Family 2 Subfamily D Member 6 (CYP2D6) small molecule antagonists: luciferase reporter qHTS assay (AID 1671196); note: nearly all actives have a fitted effect of over 50% in size", "settings": "P450-Glo CYP2D6 enzyme assay, luciferin luminescence, 1 h; series mostly up to 115 µM", "source_text": "U.S. Tox21 Program National Center for Advancing Translational Sciences [NCATS] U.S. Environmental Protection Agency [EPA] National Institutes of Environmental Health Sciences [NIEHS] National Toxicology Program [NTP] U.S. Food and Drug Administration [FDA] Tox21 Assay Overview: Cytochrome P450 (CYP) enzymes are membrane-bound hemeproteins that play a key role in metabolism of drugs and xenobiotics. Evaluation of the effect of chemicals on CYP isozymes is useful to minimize the adverse drug reactions and toxicities in drug development process. Tox21 chemicals were tested for their effect on CYP enzyme activities by using P450-Glo (TM) screening systems (Promega Corporation, Madison, WI). These systems provide a luminescent method containing proluciferin substrates and are converted to luciferin products by CYP isozymes. The luciferin products formed are detected with a luciferin detection reagent, and the amount of light produced is proportional to CYP activity. P450-Glo (TM) CYP2D6 screening system (Catalog. No. V9890) was used to detect the compounds that interfere in CYP2D6 activity.\nTox21 Assay Protocol Summary: Two ul of enzyme-substrate mix was dispensed into medium binding white/solid 1536-well plates (Greiner Bio-One North America Inc., Monroe, NC) using a BioRaptr Flying Reagent Dispenser (FRD, Beckman Coulter, Brea, CA). […] The assay plates were incubated at room temperature for 10 min. Then 2 ul of NADPH regeneration solution was added to each well of the assay plates using an FRD and incubated at room temperature for 1 h. The reaction was stopped by adding 4 ul of detection reagent using an FRD and after 20 min incubation at room temperature the luminescence signal was measured using a ViewLux plate reader (Perkin Elmer, Shelton, CT). Data were expressed as relative luminescence units.", "values": [
      {"smiles": "O=C(O)C(O)[C@H](O)[C@@H](O)[C@H](O)[C@H](O)CO", "note": "(stereo not given in full)", "Potency": "64 µM (active)"},
      {"smiles": "CCC(C(=O)NC(N)=O)c1ccccc1", "note": "(stereo not given)", "Potency": "inactive"},
      {"smiles": "CCCC(C)CO", "note": "(stereo not given)", "Potency": "79.7 µM (active)"},
      {"smiles": "NC(=S)Nc1cccc2ccccc12", "Potency": "2.01 µM (active)"},
      {"smiles": "OCC(O)[C@@H](O)[C@H](O)[C@H](O)CO[C@H]1O[C@H](CO)[C@@H](O)[C@H](O)[C@H]1O", "note": "(stereo not given in full)", "Potency": "inactive"},
      {"smiles": "CC(C)(O)Cc1ccccc1", "Potency": "inactive"},
      {"smiles": "CC/C=C\\CCCCO", "Potency": "inactive"},
      {"smiles": "CCCCN(CCO)CCO", "Potency": "inactive"},
      {"smiles": "CCCC(C)C(=O)O", "note": "(stereo not given)", "Potency": "34.2 µM (active)"},
      {"smiles": "COc1ccc(COC=O)cc1", "Potency": "inactive"},
      {"smiles": "Cc1ncc(CSSCc2cnc(C)c(O)c2CO)c(CO)c1O", "Potency": "6.17 µM (active)"},
      {"smiles": "CC(C)CCCC(C)CCCC(C)CCCCC(C)CCCC(C)CCCC(C)C", "note": "(stereo not given)", "Potency": "inactive"},
      {"smiles": "CCN1CCCC(OC(=O)C(c2ccccc2)c2ccccc2)C1", "note": "(stereo not given)", "Potency": "1.38 µM (active)"},
      {"smiles": "CO[Si](OC)(OC)OC", "Potency": "inactive"},
      {"smiles": "CCCCCCCCC=O", "Potency": "inactive"},
      {"smiles": "CN1[C@@H]2CC[C@H]1CC(NC(=O)n1c(=O)[nH]c3ccccc31)C2", "note": "(stereo not given in full)", "Potency": "0.776 µM (active)"},
      {"smiles": "Cc1ccccc1C(=O)O", "Potency": "inactive"},
      {"smiles": "OC[C@H]1O[C@@H]2O[C@H]3[C@H](O)[C@@H](O)[C@@H](O[C@H]4[C@H](O)[C@@H](O)[C@@H](O[C@H]5[C@H](O)[C@@H](O)[C@@H](O[C@H]6[C@H](O)[C@@H](O)[C@@H](O[C@H]7[C@H](O)[C@@H](O)[C@@H](O[C@H]8[C@H](O)[C@@H](O)[C@@H](O[C@H]9[C@H](O)[C@@H](O)[C@@H](O[C@H]1[C@H](O)[C@H]2O)O[C@@H]9CO)O[C@@H]8CO)O[C@@H]7CO)O[C@@H]6CO)O[C@@H]5CO)O[C@@H]4CO)O[C@@H]3CO", "Potency": "inactive"},
      {"smiles": "COc1ccc(NC(C)=O)cc1", "Potency": "41 µM (active)"},
      {"smiles": "O=C(CCOCCOCCOCCOCCC(=O)Nc1c(I)cc(I)c(C(=O)O)c1I)Nc1c(I)cc(I)c(C(=O)O)c1I", "Potency": "inactive"},
      {"smiles": "CCCCCCCCCCCCCCCCCC(=O)OCCCCCCCCCCCCCC(C)C", "Potency": "inactive"},
      {"smiles": "O=C(O)c1ccccc1-c1ccc(C(F)(F)F)cc1", "Potency": "inactive"},
      {"smiles": "CCCCCCOC(=O)CC(CC(=O)OCCCCCC)(OC(=O)CCC)C(=O)OCCCCCC", "Potency": "inactive"},
      {"smiles": "CC/C=C\\C#N", "Potency": "inactive"},
      {"smiles": "O=C(O)CCNC(=O)c1ccc(N=Nc2ccc(O)c(C(=O)O)c2)cc1", "Potency": "inactive"},
      {"smiles": "Cc1c(F)cc2c(=O)c(C(=O)O)cn3c2c1CCC3C", "note": "(stereo not given)", "Potency": "inactive"},
      {"smiles": "CC(C)(C)CC(C)(C)N", "Potency": "inactive"},
      {"smiles": "CCCCCCCCCCCCI", "Potency": "inactive"},
      {"smiles": "NCCN1CCNC1=O", "Potency": "inactive"},
      {"smiles": "CCN(CC)C(=O)c1ccc(O)c(OC)c1", "Potency": "inactive"},
      {"smiles": "C[N+](C)(C)CC[N+]1(C)Cc2c(Cl)c(Cl)c(Cl)c(Cl)c2C1", "Potency": "1.55 µM (active)"},
      {"smiles": "CCCc1ccc(N)cc1", "Potency": "inactive"},
      {"smiles": "CC(C)COC(=O)c1ccccc1O", "Potency": "inactive"},
      {"smiles": "Cn1ccc2cc3c(cc21)CCN3C(=O)Nc1cccnc1", "activity change, negative = inhibition": "-16.8% [at 23.6 µM]"},
      {"smiles": "CC(C)(C)N(CCO)CCO", "Potency": "inactive"},
      {"smiles": "COC(=O)CCCCCCCCC(=O)OC", "Potency": "inactive"},
      {"smiles": "C[C@H](O)C(=O)Nc1c(I)c(C(=O)NC(CO)CO)c(I)c(C(=O)NC(CO)CO)c1I", "Potency": "inactive"},
      {"smiles": "Nc1cc(N)cc(C(=O)O)c1", "Potency": "35.6 µM (active)"},
      {"smiles": "Cc1nccn1CC1CCc2c(c3ccccc3n2C)C1=O", "note": "(stereo not given)", "Potency": "17.4 µM (active)"},
      {"smiles": "CSc1ccc(C=O)cc1", "Potency": "inactive"}
    ]}
  ]
}
